Measurements from PubChem BioAssay (EPA / NIEHS).
Inconclusive results are not listed. Active and inactive are the calls of the source. The calls were made as follows, unless noted: active = hit-call score of the fitted dose curve at least 0.9, where 1 is the maximum; inconclusive = response in the unintended direction; inactive = score below 0.9.

Experiments:
[1] = target: mouse Peroxisome Proliferator-activated Receptor gamma (PPARg), Pparg (gene 19016) (UniProt P37238); assay: ATG_mPPARg_XSP1: Attagene TRANS-FACTORIAL Multi-Species (XSP1) HepG2 Assay for mouse Peroxisome Proliferator-activated Receptor gamma (PPARg) (AID 2283802)
Chain of mouse Peroxisome Proliferator-activated Receptor gamma (PPARg), Pparg (gene 19016) (P37238 whole entry, looked up, the tested form may be a part): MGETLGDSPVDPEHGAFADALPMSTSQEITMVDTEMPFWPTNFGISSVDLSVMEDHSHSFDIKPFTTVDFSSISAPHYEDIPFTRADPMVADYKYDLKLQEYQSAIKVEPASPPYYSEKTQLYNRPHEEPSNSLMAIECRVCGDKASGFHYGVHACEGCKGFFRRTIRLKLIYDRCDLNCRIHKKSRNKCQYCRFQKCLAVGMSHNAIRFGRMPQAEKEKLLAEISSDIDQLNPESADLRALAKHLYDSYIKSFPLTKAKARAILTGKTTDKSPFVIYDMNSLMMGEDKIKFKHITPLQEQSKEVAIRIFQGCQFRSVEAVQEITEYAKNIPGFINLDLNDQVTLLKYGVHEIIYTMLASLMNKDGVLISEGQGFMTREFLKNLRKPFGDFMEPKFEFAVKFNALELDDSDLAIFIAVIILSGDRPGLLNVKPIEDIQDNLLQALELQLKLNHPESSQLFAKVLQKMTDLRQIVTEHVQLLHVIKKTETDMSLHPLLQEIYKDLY
Summary of the method: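 HepG2 cells transiently transfected with GAL4-UAS reporter units driven by mouse PPARg–GAL4 chimera; 3 nM 6-alpha-fluorotestosterone present. After 24 h dosing, reporter mRNA quantified by RT-PCR, fluorescent labelling and capillary electrophoresis; gain of signal versus DMSO.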

[2] = target: frog Thyroid hormone Receptor alpha (TRa), thra-a (gene 397942) (UniProt P15204); assay: ATG_frTRa_XSP1: Attagene TRANS-FACTORIAL Multi-Species (XSP1) HepG2 Assay for frog Thyroid hormone Receptor alpha (TRa) (AID 2283804)
Chain of frog Thyroid hormone Receptor alpha (TRa), thra-a (gene 397942) (P15204 whole entry, looked up, the tested form may be a part): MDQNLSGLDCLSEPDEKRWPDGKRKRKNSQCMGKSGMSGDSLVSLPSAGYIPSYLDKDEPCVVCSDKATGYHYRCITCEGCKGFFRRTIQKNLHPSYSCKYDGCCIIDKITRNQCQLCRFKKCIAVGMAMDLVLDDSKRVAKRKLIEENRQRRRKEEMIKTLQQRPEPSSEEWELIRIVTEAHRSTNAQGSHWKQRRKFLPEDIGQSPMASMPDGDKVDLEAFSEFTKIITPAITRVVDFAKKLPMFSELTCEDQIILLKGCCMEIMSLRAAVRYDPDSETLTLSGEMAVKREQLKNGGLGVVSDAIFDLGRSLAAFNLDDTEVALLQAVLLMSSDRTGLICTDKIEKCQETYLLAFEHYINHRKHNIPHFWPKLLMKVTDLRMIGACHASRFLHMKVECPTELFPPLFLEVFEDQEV
Summary of the method: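 HepG2 cells transiently transfected with frog TRa-GAL4 chimeric reporter units, dosed 24 hr with 3 nM 6-alpha-fluorotestosterone present; reporter mRNA quantified by RT-PCR, fluorescent labelling and capillary electrophoresis, gain of signal versus DMSO.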

[3] = target: human Thyroid hormone Receptor alpha (TRa), THRA (gene 7067) (UniProt P10827); assay: ATG_hTRa_XSP1: Attagene TRANS-FACTORIAL Multi-Species (XSP1) HepG2 Assay for human Thyroid hormone Receptor alpha (TRa) (AID 2283805)
Chain of human Thyroid hormone Receptor alpha (TRa), THRA (gene 7067) (P10827 whole entry, looked up, the tested form may be a part): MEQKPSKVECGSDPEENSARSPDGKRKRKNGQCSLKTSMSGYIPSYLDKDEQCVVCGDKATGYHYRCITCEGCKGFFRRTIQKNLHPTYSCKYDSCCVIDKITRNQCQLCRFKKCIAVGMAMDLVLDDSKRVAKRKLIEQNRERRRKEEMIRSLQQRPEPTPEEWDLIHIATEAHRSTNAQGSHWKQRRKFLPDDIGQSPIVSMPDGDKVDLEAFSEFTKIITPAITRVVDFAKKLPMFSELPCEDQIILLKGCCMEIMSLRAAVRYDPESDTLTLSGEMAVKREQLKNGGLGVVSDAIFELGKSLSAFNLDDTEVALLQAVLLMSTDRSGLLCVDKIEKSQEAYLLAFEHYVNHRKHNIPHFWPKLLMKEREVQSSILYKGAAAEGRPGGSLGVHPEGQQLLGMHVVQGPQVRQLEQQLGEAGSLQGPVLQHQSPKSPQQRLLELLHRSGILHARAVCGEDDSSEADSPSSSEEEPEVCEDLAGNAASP
Summary of the method: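 HepG2 cells transiently transfected with GAL4-UAS reporter units expressing chimeric NR-Gal4 proteins, dosed 24 hours with 3 nM 6-alpha-fluorotestosterone present. Reporter mRNA measured by RT-PCR and capillary electrophoresis; gain of signal fitted versus DMSO.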

[4] = ATG_XTT_Cytotoxicity_XSP1: Cytotoxicity Assessment in the Attagene TRANS-FACTORIAL Multi-Species (XSP1) HepG2 Assay (AID 2283810)
Summary of the method: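 XTT viability readout taken at 24 hours post-dosing in HepG2 liver cells co-treated with 3 nM 6-alpha-fluorotestosterone. Signal loss relative to DMSO controls reflects cytotoxicity.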

[5] = ATG_M_06_XSP2: Attagene TRANS-FACTORIAL Multi-Species (XSP2) HepG2 Assay for M06 Transcription Factor (Internal Marker) (AID 2283811);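 also: internal background marker reporter mRNA measured by RT-PCR and capillary electrophoresis; hits are increases in signal above the DMSO baseline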
Summary of the method: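 HepG2, multiplexed reporter transfection; 24 h dosing; AR stimulated with 3 nM 6-alpha-fluorotestosterone + 1.5 nM norgestrel; RNA → RT-PCR → 6-FAM primer extension → HpaI → CE. Positive direction vs DMSO.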

[6] = target: zebrafish Estrogen Receptor (ER1), esr1 (gene 259252) (UniProt P57717); assay: ATG_zfER1_XSP2: Attagene TRANS-FACTORIAL Multi-Species (XSP2) HepG2 Assay for zebrafish Estrogen Receptor (ER1) (AID 2283816)
Chain of zebrafish Estrogen Receptor (ER1), esr1 (gene 259252) (P57717 whole entry, looked up, the tested form may be a part): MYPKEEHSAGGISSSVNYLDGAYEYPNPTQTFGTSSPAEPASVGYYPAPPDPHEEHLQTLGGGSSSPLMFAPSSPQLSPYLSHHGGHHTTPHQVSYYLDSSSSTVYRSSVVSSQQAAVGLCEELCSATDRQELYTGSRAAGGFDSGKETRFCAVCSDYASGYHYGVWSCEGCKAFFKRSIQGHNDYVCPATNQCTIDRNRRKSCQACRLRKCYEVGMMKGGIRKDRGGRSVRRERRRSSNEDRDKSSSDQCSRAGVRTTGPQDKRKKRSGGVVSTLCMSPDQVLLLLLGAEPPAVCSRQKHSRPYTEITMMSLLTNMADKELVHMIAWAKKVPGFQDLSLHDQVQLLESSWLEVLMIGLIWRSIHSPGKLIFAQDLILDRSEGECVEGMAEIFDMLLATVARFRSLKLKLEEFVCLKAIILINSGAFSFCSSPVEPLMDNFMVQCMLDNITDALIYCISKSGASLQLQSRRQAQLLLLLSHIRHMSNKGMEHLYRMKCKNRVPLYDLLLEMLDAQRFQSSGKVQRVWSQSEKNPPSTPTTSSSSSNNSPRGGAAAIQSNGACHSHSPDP
Summary of the method: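 HepG2 cells transiently transfected with a GAL4-UAS reporter and a chimeric zebrafish ER1-Gal4 construct, dosed 24 h. Reporter mRNA quantified by RT-PCR, labelling, HpaI digestion and capillary electrophoresis, relative to DMSO.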

[7] = system: zebrafish Estrogen Receptor (ER2a), gene 317734; assay: ATG_zfER2a_XSP2: Attagene TRANS-FACTORIAL Multi-Species (XSP2) HepG2 Assay for zebrafish Estrogen Receptor (ER2a) (AID 2283818);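 also: hits raise reporter mRNA so AC50 reflects activation of zebrafish ER2a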
Summary of the method: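 HepG2 cells transiently transfected with GAL4-UAS reporter units and chimeric zebrafish ER2a-Gal4, exposed 24 h; medium contains 3 nM 6-alpha-fluorotestosterone and 1.5 nM norgestrel. Reporter mRNA quantified by RT-PCR, HpaI digestion, capillary electrophoresis; gain versus DMSO.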

[8] = system: frog Estrogen Receptor (ER), gene 398734; assay: ATG_frER1_XSP2: Attagene TRANS-FACTORIAL Multi-Species (XSP2) HepG2 Assay for frog Estrogen Receptor (ER) (AID 2283821);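 also: hits raise reporter mRNA above DMSO baseline so potency means agonist or activator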
Summary of the method: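 Steps: transfect HepG2 with multiple reporter transcription units; treat with chemical for 24 h; isolate RNA, reverse-transcribe, PCR-amplify, label with 6-FAM, digest with HpaI; resolve fragments by capillary electrophoresis. Signal is scored against DMSO.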

[9] = target: Peroxisome proliferator-activated receptor gamma (Homo sapiens) (UniProt P37231); assay: ATG_hPPARg_XSP2: Attagene TRANS-FACTORIAL Multi-Species (XSP2) HepG2 Assay for human Peroxisome Proliferator-activated Receptor gamma (PPARg) (AID 2283829);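 also: actives raise reporter mRNA above DMSO so AC50 reflects PPARg activation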
Chain of Peroxisome proliferator-activated receptor gamma (Homo sapiens) (P37231 whole entry, looked up, the tested form may be a part): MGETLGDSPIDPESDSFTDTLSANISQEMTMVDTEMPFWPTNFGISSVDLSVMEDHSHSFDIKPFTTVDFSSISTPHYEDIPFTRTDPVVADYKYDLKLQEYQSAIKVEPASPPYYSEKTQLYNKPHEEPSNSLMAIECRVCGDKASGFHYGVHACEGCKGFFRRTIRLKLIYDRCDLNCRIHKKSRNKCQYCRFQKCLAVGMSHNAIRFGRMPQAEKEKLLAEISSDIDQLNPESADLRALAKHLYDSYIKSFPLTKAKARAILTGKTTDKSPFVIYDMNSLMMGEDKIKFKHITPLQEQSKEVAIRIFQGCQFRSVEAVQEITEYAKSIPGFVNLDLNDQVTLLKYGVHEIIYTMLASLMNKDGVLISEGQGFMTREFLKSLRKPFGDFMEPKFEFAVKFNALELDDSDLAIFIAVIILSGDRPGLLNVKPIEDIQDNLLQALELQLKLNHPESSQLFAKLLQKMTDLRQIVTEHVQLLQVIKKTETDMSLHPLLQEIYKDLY
Summary of the method: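 Multiplexed transactivation in transfected HepG2 liver cells. Gal4-chimeric receptor activity reported as induced reporter transcript after 24 h.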

[10] = target: mouse Peroxisome Proliferator-activated Receptor gamma (PPARg), Pparg (gene 19016) (UniProt P37238); assay: ATG_mPPARg_XSP2: Attagene TRANS-FACTORIAL Multi-Species (XSP2) HepG2 Assay for mouse Peroxisome Proliferator-activated Receptor gamma (PPARg) (AID 2283830);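 also: hits are gains in reporter mRNA above DMSO so AC50 marks activation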
Summary of the method: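 HepG2 cells transiently transfected with GAL4-UAS reporter units for chimeric NR-Gal4 proteins including mouse PPARg, exposed 24 h; medium contained 3 nM 6-alpha-fluorotestosterone and 1.5 nM norgestrel. Reporter mRNA quantified by RT-PCR, HpaI digestion and capillary electrophoresis, vs DMSO.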

[11] = system: zebrafish Peroxisome Proliferator-activated Receptor gamma (PPARg), gene 557037; assay: ATG_zfPPARg_XSP2: Attagene TRANS-FACTORIAL Multi-Species (XSP2) HepG2 Assay for zebrafish Peroxisome Proliferator-activated Receptor gamma (PPARg) (AID 2283833);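 also: actives increase reporter signal over DMSO so AC50 reflects activation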
Summary of the method: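 Cell-based transactivation of a chimeric zebrafish PPARg-GAL4 receptor was assessed in transiently transfected HepG2 cells after 24 h of treatment. Reporter mRNA induction, detected fluorescently after RT-PCR, was analysed in the positive direction against DMSO.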

[12] = ATG_M_61_XSP2: Attagene TRANS-FACTORIAL Multi-Species (XSP2) HepG2 Assay for M61 Transcription Factor (Internal Marker) (AID 2283835; active = hit-call score of the fitted dose curve at least 0.9, where 1 is the maximum; inactive = score below 0.9;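 also: reporter mRNA of an internal background marker read by RT-PCR and capillary electrophoresis; active means a rise in signal above the DMSO baseline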)
Summary of the method: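 First, HepG2 cells are transfected with reporter units under GAL4-UAS control. Next, chemicals are applied for 24 h. Then total RNA is reverse-transcribed, amplified, fluorescently labelled and sized by capillary electrophoresis, with gain of signal scored against DMSO.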

[13] = target: zebrafish Thyroid Hormone Receptor beta (TRb), thrb (gene 30607) (UniProt Q9PVE4); assay: ATG_zfTRb_XSP2: Attagene TRANS-FACTORIAL Multi-Species (XSP1) HepG2 Assay for zebrafish Thyroid Hormone Receptor beta (TRb) (AID 2283836)
Chain of zebrafish Thyroid Hormone Receptor beta (TRb), thrb (gene 30607) (Q9PVE4 whole entry, looked up, the tested form may be a part): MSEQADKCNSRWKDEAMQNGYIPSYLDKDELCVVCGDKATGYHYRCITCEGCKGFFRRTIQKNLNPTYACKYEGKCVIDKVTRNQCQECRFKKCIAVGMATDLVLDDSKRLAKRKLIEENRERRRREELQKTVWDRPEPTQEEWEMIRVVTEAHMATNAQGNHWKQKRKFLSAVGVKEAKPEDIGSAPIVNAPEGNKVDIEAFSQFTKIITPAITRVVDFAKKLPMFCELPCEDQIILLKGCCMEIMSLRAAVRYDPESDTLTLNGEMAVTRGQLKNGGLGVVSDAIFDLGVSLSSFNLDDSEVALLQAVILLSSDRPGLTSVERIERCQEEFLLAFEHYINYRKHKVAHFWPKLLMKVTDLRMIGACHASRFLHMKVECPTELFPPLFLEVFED
Summary of the method: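 HepG2 cells transiently transfected with chimeric zebrafish TRb-GAL4 reporter units, dosed 24 h with 3 nM 6-alpha-fluorotestosterone and 1.5 nM norgestrel present. Reporter mRNA quantified by RT-PCR and capillary electrophoresis; gain fitted against DMSO.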

[14] = target: rat CYP2C11, Cyp2c11 (gene 29277) (UniProt P08683); assay: NVS_ADME_rCYP2C11: NovaScreen (NVS) CYP450-related Enzyme Activity (ADME) Assay for rat CYP2C11 (AID 2283118)
Chain of rat CYP2C11, Cyp2c11 (gene 29277) (P08683 whole entry, looked up): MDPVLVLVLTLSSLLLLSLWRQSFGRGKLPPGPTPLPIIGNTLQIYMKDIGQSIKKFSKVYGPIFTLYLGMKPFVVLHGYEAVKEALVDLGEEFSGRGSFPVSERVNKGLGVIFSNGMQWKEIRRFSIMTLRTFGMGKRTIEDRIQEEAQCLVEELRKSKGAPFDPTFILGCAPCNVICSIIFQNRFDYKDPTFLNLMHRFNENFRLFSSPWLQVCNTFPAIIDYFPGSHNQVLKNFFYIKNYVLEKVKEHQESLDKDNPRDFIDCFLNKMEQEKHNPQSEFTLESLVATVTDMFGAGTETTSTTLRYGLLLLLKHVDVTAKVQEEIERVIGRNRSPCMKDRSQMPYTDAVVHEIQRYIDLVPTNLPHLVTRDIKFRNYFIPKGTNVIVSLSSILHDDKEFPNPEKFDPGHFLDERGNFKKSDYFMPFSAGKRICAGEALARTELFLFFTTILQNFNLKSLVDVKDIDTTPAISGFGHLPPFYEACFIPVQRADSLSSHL
Summary of the method: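 Cell-free recombinant rat enzyme with fluorescent substrate; readout 0.33 h after dosing, loss of signal versus acetonitrile control. Initial duplicate single-point at 10 uM; actives rerun in concentration series.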

[15] = target: rat CYP2C13, Cyp2c13 (gene 171521) (UniProt P20814); assay: NVS_ADME_rCYP2C13: NovaScreen (NVS) CYP450-related Enzyme Activity (ADME) Assay for rat CYP2C13 (AID 2283121)
Chain of rat CYP2C13, Cyp2c13 (gene 171521) (P20814 whole entry, looked up): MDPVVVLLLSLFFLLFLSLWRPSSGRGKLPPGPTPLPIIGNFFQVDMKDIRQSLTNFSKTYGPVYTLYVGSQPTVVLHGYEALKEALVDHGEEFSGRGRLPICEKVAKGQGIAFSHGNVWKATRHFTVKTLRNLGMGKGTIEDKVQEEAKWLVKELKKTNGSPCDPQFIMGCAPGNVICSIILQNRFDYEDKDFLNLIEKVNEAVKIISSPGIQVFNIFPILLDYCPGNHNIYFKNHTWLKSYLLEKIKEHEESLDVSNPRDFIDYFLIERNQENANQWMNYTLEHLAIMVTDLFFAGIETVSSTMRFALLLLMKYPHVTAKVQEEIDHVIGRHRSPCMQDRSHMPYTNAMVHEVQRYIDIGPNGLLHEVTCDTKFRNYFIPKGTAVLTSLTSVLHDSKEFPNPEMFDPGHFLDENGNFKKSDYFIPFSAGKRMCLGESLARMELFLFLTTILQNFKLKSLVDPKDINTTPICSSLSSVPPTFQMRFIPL
Summary of the method: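 Recombinant rat CYP2C13 with fluorogenic substrate, 0.75 h cell-free incubation; primary screen in duplicate at 10 uM, actives followed in concentration series. Fluorescence loss relative to acetonitrile control indicates inhibition.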

[16] = target: human Dual Specificity Protein Phosphatase 3 (DUSP3), DUSP3 (gene 1845) (UniProt P51452); assay: NVS_ENZ_hDUSP3: NovaScreen (NVS) Enzymatic Assay for human Dual Specificity Protein Phosphatase 3 (DUSP3) (AID 2283152);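 also: phosphatase activity of recombinant human DUSP3 on a fluorogenic substrate without cells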
Chain of human Dual Specificity Protein Phosphatase 3 (DUSP3), DUSP3 (gene 1845) (P51452 whole entry, looked up): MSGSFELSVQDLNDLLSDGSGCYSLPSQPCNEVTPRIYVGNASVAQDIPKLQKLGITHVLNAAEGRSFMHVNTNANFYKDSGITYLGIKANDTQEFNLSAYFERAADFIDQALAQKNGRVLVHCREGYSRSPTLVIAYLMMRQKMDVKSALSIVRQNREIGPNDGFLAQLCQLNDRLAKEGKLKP
Summary of the method: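 Cell-free assay with recombinant human DUSP3 and fluorogenic substrate, read by fluorescence intensity. Primary screen ran duplicate at 25 uM; actives followed up in concentration series; loss of signal versus DMSO scored.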

[17] = target: human Matrix Metalloproteinase-2 (MMP2), MMP2 (gene 4313) (UniProt P08253); assay: NVS_ENZ_hMMP2: NovaScreen (NVS) Enzymatic Assay for human Matrix Metalloproteinase-2 (MMP2) (AID 2283184)
Chain of human Matrix Metalloproteinase-2 (MMP2), MMP2 (gene 4313) (P08253 whole entry, looked up): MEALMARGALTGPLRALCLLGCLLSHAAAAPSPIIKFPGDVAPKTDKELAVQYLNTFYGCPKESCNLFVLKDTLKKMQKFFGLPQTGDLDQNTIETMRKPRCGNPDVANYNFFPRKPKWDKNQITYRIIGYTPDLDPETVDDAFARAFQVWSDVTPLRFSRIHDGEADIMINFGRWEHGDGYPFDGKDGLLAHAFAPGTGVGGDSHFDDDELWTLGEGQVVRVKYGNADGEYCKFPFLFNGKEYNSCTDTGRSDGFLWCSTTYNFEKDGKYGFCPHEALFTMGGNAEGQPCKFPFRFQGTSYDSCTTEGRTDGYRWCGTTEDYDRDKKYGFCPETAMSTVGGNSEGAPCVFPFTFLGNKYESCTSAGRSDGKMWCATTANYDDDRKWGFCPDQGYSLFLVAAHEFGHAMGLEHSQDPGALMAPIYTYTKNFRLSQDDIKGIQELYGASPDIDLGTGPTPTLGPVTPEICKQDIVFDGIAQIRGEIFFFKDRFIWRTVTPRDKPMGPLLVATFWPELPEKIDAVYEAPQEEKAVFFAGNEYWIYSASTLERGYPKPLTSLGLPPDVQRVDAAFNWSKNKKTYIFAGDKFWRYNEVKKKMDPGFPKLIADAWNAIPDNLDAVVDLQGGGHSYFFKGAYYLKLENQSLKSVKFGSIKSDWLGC
Summary of the method: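 Cell-free recombinant MMP2 activity with a fluorescent substrate, read 1 h after dosing. Primary screen in duplicate at 25 uM; actives then run in concentration series; loss of signal fitted versus DMSO.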

[18] = CEETOX_H295R_11DCORT_noMTC: CeeTox H295R High-throughput Steroidogenesis Assay for 11-Deoxycortisol (11DCORT), maximum tolerated concentration (MTC) filtered results only (AID 2283911; active = hit-call score of the fitted dose curve at least 0.9, where 1 is the maximum; inactive = score below 0.9); conditions: actives raise or lower the signal
Summary of the method: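 Readout is 11-deoxycortisol in culture medium by reverse-phase HPLC with MS/MS, after 48 h chemical treatment of forskolin-primed H295R cells. Values are relative to DMSO and unfiltered for cytotoxicity.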

[19] = CEETOX_H295R_OHPREG_noMTC: CeeTox H295R High-throughput Steroidogenesis Assay for OH-Pregnenolone (OHPREG), maximum tolerated concentration (MTC) filtered results only (AID 2283912; active = hit-call score of the fitted dose curve at least 0.9, where 1 is the maximum; inactive = score below 0.9); conditions: actives raise or lower the signal
Summary of the method: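 Steroidogenesis in H295R cells (OECD 456, modified): after 48 h forskolin priming and 48 h chemical treatment, secreted 17alpha-hydroxypregnenolone is measured by HPLC-MS/MS. Activity is fitted in both directions against DMSO; concentrations are not filtered by MTT-based MTC.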

[20] = CEETOX_H295R_OHPROG_noMTC: CeeTox H295R High-throughput Steroidogenesis Assay for OH-Progesterone (OHPROG), maximum tolerated concentration (MTC) filtered results only (AID 2283914; active = hit-call score of the fitted dose curve at least 0.9, where 1 is the maximum; inactive = score below 0.9); conditions: actives raise or lower the signal
Summary of the method: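 Forskolin 10 uM, 48 h prestim → test cmpd in DMSO (0.1% final), 48 h → medium MTBE extraction → LC-MS/MS quant of 17alpha-OH-progesterone. Bidirectional fit vs DMSO; no MTT-based MTC filtering.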

Q: What does the source list for `CC(C)(c1cc(Cl)c(O)c(Cl)c1)c1cc(Cl)c(O)c(Cl)c1`?
A: AC50 [1]: 2.92 µM (active); outcome [2]: inactive; outcome [3]: inactive; outcome [4]: inactive; outcome [5]: inactive; outcome [6]: inactive; AC50 [7]: 1.62 µM (active); AC50 [8]: 2.8 µM (active); AC50 [9]: 3.94 µM (active); AC50 [10]: 3.81 µM (active); outcome [11]: inactive; outcome [12]: inactive; outcome [13]: inactive

Q: With `O=CNC(N1CCN(C(NC=O)C(Cl)(Cl)Cl)CC1)C(Cl)(Cl)Cl` (stereo not given) as the molecule, how does the AC50 [14] read?
A: 5.16 µM (active)

Q: What about the outcome [15] of the same molecule?
A: inactive

Q: Which outcome [16] does the source give for `CC1OC(C)OC(C)O1` (stereo not given) here?
A: inactive

Q: Which outcome [17] does the source give for `Cc1cc(C)c(C2=C(OC(=O)CC(C)(C)C)C3(CCCC3)OC2=O)c(C)c1` here?
A: inactive

Q: For `C[C@]12CC[C@H](O)C[C@H]1CC[C@@H]1[C@@H]2C[C@@H](O)[C@]2(C)[C@@H](C3=CC(=O)OC3)CC[C@]12O`, which AC50 [18] is on record?
A: 5.79 µM (active)

Q: And the AC50 [19]?
A: 1.28 µM (active)

Q: And the AC50 [20]?
A: 5.47 µM (active)
